Screening results deposited in PubChem by National Center for Advancing Translational Sciences (NCATS).
This is a sample that favours compounds with a hit; in the whole collection about 6.1% have one here.
Luciferase inh – blocks Photinus pyralis firefly luciferase activity; Potency, µM (highest dose often 57.1 µM), for inactives: top-dose activity change, negative = inhibition, usual class: inhibitors; purified firefly luciferase, luminescence, 8 min; 2.2% of 72,000 active; P08659; further: on the % scale 0 is the no-effect control and ±100 the full control effect; nearly all actives have a fitted effect of over 40% in size
Target sequence (P08659 whole entry, looked up): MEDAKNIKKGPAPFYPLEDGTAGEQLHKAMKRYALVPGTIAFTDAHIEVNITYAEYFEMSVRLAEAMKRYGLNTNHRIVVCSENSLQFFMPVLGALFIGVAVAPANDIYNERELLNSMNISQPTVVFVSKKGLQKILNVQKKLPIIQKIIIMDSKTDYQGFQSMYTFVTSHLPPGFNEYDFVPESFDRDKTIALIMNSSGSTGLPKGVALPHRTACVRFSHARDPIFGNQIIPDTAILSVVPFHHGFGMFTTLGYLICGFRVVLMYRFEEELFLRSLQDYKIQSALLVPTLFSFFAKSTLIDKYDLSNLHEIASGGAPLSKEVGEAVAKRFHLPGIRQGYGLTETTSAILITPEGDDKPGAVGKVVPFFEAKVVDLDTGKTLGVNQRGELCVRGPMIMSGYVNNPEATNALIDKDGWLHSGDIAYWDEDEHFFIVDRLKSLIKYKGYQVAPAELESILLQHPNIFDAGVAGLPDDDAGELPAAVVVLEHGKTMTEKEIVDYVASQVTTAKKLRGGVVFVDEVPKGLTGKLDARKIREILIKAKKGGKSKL
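qHTS concentration-response profiling: light output of P. pyralis luciferase with luciferin and 10 uM ATP, imidazole buffer pH 7.2. Read by luminescence after 8-min room-temperature incubation.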
ERK AVP inh – inhibitors of vasopressin-stimulated ERK signaling pathway; HEK293-V1b, vasopressin-stimulated pERK AlphaScreen; Potency, µM (series often up to 57.5 µM), for inactives: at the top dose activity, negative = inhibition, most hits filed as inhibitors; 0.99% of 72,000 active; AID 995; further: on the % scale 0 is the no-effect control and ±100 the full control effect; nearly all actives have a fitted effect of over 55% in size
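HEK293 cells stably expressing V1b receptor, seeded overnight in 1% FBS, were treated with compounds for 30 min at 37C, then stimulated 5 min with 25 nM vasopressin; phospho-ERK read by AlphaScreen SureFire after lysis.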
TSHR agonist – agonists of human thyroid stimulating hormone receptor; P16473; HEK293-CNG-TSHR cells (CNG channel as cAMP sensor), membrane potential dye, cAMP; Potency, µM (highest dose often 57.1 µM), for inactives: at the top dose activation, usual class: activators; 0.48% of 73,000 active; AID 926; active means well fitted activation curve with a large enough effect in the main read-out, with a control signal flat, not every such curve was filed as active; inconclusive means small, poorly fitted or top-dose-only effect, or a change in a side signal; inactive means no such curve, though single readings can be large or run the other way; % of control where 0% means no effect;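 further: the control signal comes from parental cells without the receptor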
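HEK 293 cells stably expressing TSHR and a modified CNG channel, with CNG-only parental cells as counterscreen, were preloaded 60 min at room temperature with membrane potential dye containing 100 uM RO 20-1724. Compound exposure was 30 min, and depolarization was read as fluorescence at 590 nm.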
HEK293 cAMP ctrl – parental HEK293 cAMP activation (counter-screen) | Potency, µM (highest dose often 57.1 µM), without a hit: at the highest dose activation, hits mostly activators | 2.5% of 73,000 active | parental HEK293 CNG cAMP sensor, membrane potential fluorescence; further: % of control where 0% means no effect; nearly all actives have a fitted effect of over 55% in size
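Parental HEK 293 cells stably expressing a cAMP-gated CNG channel were loaded with membrane potential dye containing 100 uM RO 20-1724 for 60 min. Compound added for 30 min; depolarization read as fluorescence intensity at 590 nm.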
GBA mod – human lysosomal glucosylceramidase modulation | AID 360 | purified enzyme, resorufin glucoside fluorescence (screen aimed at inhibitors), 20 min | 1.1% of 48,000 active | P04062 | Potency, µM; in the data active means potency below about 15 µM; inconclusive means mostly about 16 µM to 33 µM;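 further: the screen sought inhibitors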
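Normal human glucocerebrosidase (0.2 nM final) was assayed with resorufin β-D-glucopyranoside (30 uM final) in 50mM citric acid/KH2PO4, 10mM sodium taurocholate, 0.01% tween-20, pH 5.9. Compounds were titrated; fluorescence (Ex 548, Em 600) read after 20 min at RT.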
PK Bst – alters activity of Bacillus stearothermophilus pyruvate kinase | purified pyruvate kinase, luminescence ATP production; ribose 5-phosphate activator present at AC10 | Potency, µM | 1.2% of 51,000 active | AID 361; in the data active means potency below about 11 µM; inconclusive means mostly about 12 µM to 25 µM;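 the screen sought inhibitors and activators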;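 further: scaled between full activation by ribose 5 phosphate and full inhibition by luteolin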
Numbers without * were called inactive; i = inactive; ? = inconclusive; / = no result given; [ ] = remark or other dose. Unless noted, the call rests on the fitted dose curve; in most records, active means well fitted curve in the direction sought with a large enough effect; inconclusive means small, poorly fitted or top-dose-only effect, or another doubt; inactive means no such curve, though single readings can be large; an effect the other way counts as inactive or inconclusive. Potency means the concentration at half of the fitted maximal effect.

SMILES | Luciferase inh | ERK AVP inh | TSHR agonist | HEK293 cAMP ctrl | GBA mod | PK Bst
CC1(C)Cc2c(sc(NC(=O)c3ccco3)c2C#N)CO1 | 7.9µM* | -19% | 10% | 4% | >77 | ?
Oc1[nH]c2ccccc2c1C=Nc1ccc2c(c1)OCO2 | / | / | -13% | -14% | / | /
CCN(CC)c1ccc(-c2nn3c(-c4cccnc4)nnc3s2)cc1 | -3%[25.5 µM] | / | / | / | / | 5.2*
COc1cc(C(=O)Nc2cc(C)c(OCC(=O)N3CCOCC3)c(C)c2)cc(OC)c1OC | -1% | -6% | 5% | -14% | / | /
Cc1ccc(C(C(=O)NCc2ccco2)N(CCc2ccccc2)C(=O)Cn2nnc3ccccc32)o1 (stereo not given) | 1% | -2% | ? | 13µM* | / | >57
O=C(/C=C(\O)c1ccccc1)c1ccccc1O | / | -24% | / | / | / | /
CCN(CC)c1ccc2cc(C(=O)Nc3cccnc3N3CCOCC3)c(=O)oc2c1 | 0% | -12% | 1% | 4% | / | >57
Cc1noc(C)c1S(=O)(=O)Nc1ccc(C(=O)NC2CCCCC2C)cc1 (stereo not given) | 3% | 4% | -4% | 7% | ? | >57
Cc1cnc(NC(=O)COc2ccccc2Cl)s1 | 1.3µM* | -2% | -12% | 2% | >77 | 1.4*
CN(C)c1ccc(C=Nc2ccc(N(C)C)cc2)cc1 | / | / | 3% | -9% | / | /
CCC/C=C(\CCC)C(NC(=O)c1ccc(C(F)(F)F)cc1)c1ccccc1 (stereo not given) | / | 5% | ? | 16µM* | / | /
N#Cc1nc(-c2cccs2)oc1N1CCN(c2ccccc2)CC1 | 0% | -17% | ? | 20µM* | 8.3* | /
O=C(NC1=NCCS1)c1ccncc1 | 1% | -14% | 2% | 0% | >77 | >57
COc1ccc(N2CC(O)=C(c3nc4ccccc4s3)C2=N)c(OC)c1 | -3% | 2% | 2% | 8% | >77 | >11
CCOC(=O)CCN1C(=O)[C@H]2[C@H]3[C@H](O)[C@H](O)C/C(=N/NC(=O)OCc4ccc(OC)cc4)[C@H]3CC[C@@H]2C1=O | -2%[11.4 µM] | -16%[11.5 µM] | -1%[11.4 µM] | -4%[11.4 µM] | / | /
O=C(CN1CCOCC1)Nc1ccc(S(=O)(=O)N2CCCCCC2)cc1 | 0% | -1% | 2% | -16% | / | ?
O=C(O)C1CCC(CNc2c(NC3CCCCC3)c(=O)c2=O)CC1 (stereo not given) | 2% | / | 38% | 26% | / | /
CCCn1nc(NS(=O)(=O)c2ccccc2)c2cc3ccccc3nc21 | 2% | -33% | ? | ? | >77 | >57
CCCc1cc(C(=O)N(C2CCCCC2)C2CCCCC2)no1 | -1% | 19% | 20µM* | 25% | / | /
O=C(c1ccccc1)c1ccc(N2CCCC2)cc1 | 13µM* | -9% | ? | ? | / | /
CC1(C)Cc2ccccc2-c2nnc(-c3ccc(O)cc3)n21 | -3% | 11% | 9% | 17% | 8.4* | >57
O=S(=O)(N1CCCCC1)n1c(Cc2ccccc2)nc2ccccc21 | 0% | 19% | ? | 32µM* | / | >57
CCOc1ccc(-c2nn3c(-c4ccc(OC)cc4)nnc3s2)cc1 | 0%[25.5 µM] | / | / | / | / | >11
O=C(Oc1ccc2c(c1)OCC2=O)c1ccccc1 | -16% | 33% | -1% | -5% | >77 | >57
O=C(Nc1nc2c(s1)C(=O)CCC2)c1ccccc1 | 13µM* | -7% | 7% | 1% | / | /
SMILES | Luciferase inh | ERK AVP inh | TSHR agonist | HEK293 cAMP ctrl | GBA mod | PK Bst
COc1ccc(-c2csc3c2[N+]2=CCC=C2C3=O)cc1 | 3%[11.4 µM] | -4%[11.5 µM] | 2%[11.4 µM] | 21%[11.4 µM] | / | /
Nc1nc(CN2CCN(c3ccccc3F)CC2)nc(Nc2ccccc2)n1 | 1% | -29% | 4% | -1% | 2.3* | >57
N=C1C=CC(=C(c2ccc(N)cc2)c2ccc(N)cc2)C=C1 | -15%[11.4 µM] | 13µM* | ? | 23%[11.4 µM] | / | /
O=C(Nc1ccc(CN2CCOCC2)cc1)c1cccs1 | 25µM* | -5% | -10% | 7% | >77 | /
O=C(COc1ccccc1)N(Cc1ccco1)c1ccc(O)cc1 | 3% | -26% | 20µM* | 22% | >77 | >57
COc1ccc(CCNC(=O)c2ccc3nc(-c4ccco4)c(-c4ccco4)nc3c2)cc1OC | -9% | 20µM* | 0%[11.4 µM] | 18% | >77 | >57
COc1cccc(N2CC(O)=C(c3nc4ccccc4c(=O)[nH]3)C2=N)c1 | -6% | -22% | 9% | 21% | >77 | 2.9*
Cc1nc2cnc(OCc3ccccc3)nc2n(CCC#N)c1=O | 0%[11.4 µM] | -17% | ? | ? | / | /
COc1cccc2[nH]c3c(N4CCCCC4)ncnc3c12 | ? | 20µM* | 3% | 5% | >77 | /
CC(C)CC(c1nnnn1C(C)C)N1CCN(c2cccc(Cl)c2)CC1 (stereo not given) | 2% | -7% | ? | 1µM* | >77 | >57
Cc1cc(C(=O)Nc2sc(C)c(-c3ccc(F)cc3)c2C(N)=O)no1 | 7.9µM* | 8% | 7% | 27% | >77 | >57
CCc1nnc(NC(=O)c2ccc(S(=O)(=O)N3CCCCCC3)cc2)s1 | 2% | 15% | -1% | -1% | 1.4* | >57
Cc1ccc(C)c2[nH]c(=O)c(CN(CC3CCCO3)C(=O)NC3CCCCC3)cc12 (stereo not given) | 0% | -3% | ? | 4µM* | >77 | >57
Cc1ccc(NC2=Nc3ccccc3CS2)cc1 | 4µM* | -18% | -8% | -9% | >77 | 4.1*
O=C(COC(=O)c1cccnc1)Nc1cccc(Cl)c1 | -3% | -7% | -8% | 2% | >77 | >57
COc1ccc2c(c1)sc1nc(-c3ccccc3)cn12 | 0.063µM* | -10% | ? | ? | / | 0.055*
CCC(C(=O)Nc1nccs1)c1ccccc1 (stereo not given) | -3% | 24% | 8%[11.4 µM] | -9%[11.4 µM] | / | /
COCCn1c(=S)[nH]c2cc(C(=O)N3CCc4ccccc43)ccc2c1=O | 4% | ? | ? | 16µM* | >77 | >57
N=c1c2c(-c3ccccc3)c(-c3ccccc3)oc2ncn1CCN1CCOCC1 | 6% | ? | 11% | 15% | >77 | >57
CO[C@@H]1COC(=O)C/C=C\[C@@H](C)COC(=O)[C@H](COCc2ccccc2)NC(=O)C/C=C\[C@H]1C | 1%[11.4 µM] | 8%[11.5 µM] | -6%[11.4 µM] | 2%[11.4 µM] | / | /
O=C(Nc1ccc2c(c1)OCO2)c1ccc(Br)s1 | 13µM* | ? | -4% | -3% | ? | ?
Cc1cc(-c2ccc(N=Nc3cc(S(=O)(=O)O)c4ccccc4c3N)c(C)c2)ccc1N=Nc1cc(S(=O)(=O)O)c2ccccc2c1N | / | ? | ? | -37% | / | /
